Activity calls are given as the source filed them. The calls were made as follows: active = hit-call score of the fitted dose curve at least 0.9, where 1 is the maximum; inactive = score below 0.9.
What follows are compounds tested against human Zeta Chain of T Cell Receptor Associated Protein Kinase 70 (ZAP70), ZAP70 (gene 7535) (UniProt P43403) (assay: NVS_ENZ_hZAP70: NovaScreen (NVS) Enzymatic Assay for human Zeta Chain of T Cell Receptor Associated Protein Kinase 70 (ZAP70)).
Description: NVS_ENZ_hZAP70 is a biochemical, single-readout assay that uses extracted gene-proteins in a cell-free assay. Measurements were taken 0 hour after chemical dosing in a 96-well plate.NVS_ENZ_hZAP70 is one of one assay component(s) measured or calculated from the NVS_ENZ_hZAP70 assay. It is designed to make measurements of enzyme activity, a form of enzyme reporter, as detected with fluorescence intensity signals by Fluorescence and electrophoretic mobility shift technology.Data from the assay component NVS_ENZ_hZAP70 was analyzed into 1 assay endpoint. This assay endpoint, NVS_ENZ_hZAP70, was analyzed in the positive analysis fitting direction relative to DMSO as the negative control and baseline of activity. Using a type of enzyme reporter, loss-of-signal activity can be used to understand changes in the enzymatic activity as they relate to the gene ZAP70. Furthermore, this assay endpoint can be referred to as a primary readout, because this assay has produced multiple assay endpoints where this one serves a enzymatic activity function. To generalize the intended target to other relatable targets, this assay endpoint is annotated to the kinase intended target family, where the subfamily is non-receptor tyrosine kinase. […]

Sequence of human Zeta Chain of T Cell Receptor Associated Protein Kinase 70 (ZAP70), ZAP70 (gene 7535) (P43403 whole entry, looked up): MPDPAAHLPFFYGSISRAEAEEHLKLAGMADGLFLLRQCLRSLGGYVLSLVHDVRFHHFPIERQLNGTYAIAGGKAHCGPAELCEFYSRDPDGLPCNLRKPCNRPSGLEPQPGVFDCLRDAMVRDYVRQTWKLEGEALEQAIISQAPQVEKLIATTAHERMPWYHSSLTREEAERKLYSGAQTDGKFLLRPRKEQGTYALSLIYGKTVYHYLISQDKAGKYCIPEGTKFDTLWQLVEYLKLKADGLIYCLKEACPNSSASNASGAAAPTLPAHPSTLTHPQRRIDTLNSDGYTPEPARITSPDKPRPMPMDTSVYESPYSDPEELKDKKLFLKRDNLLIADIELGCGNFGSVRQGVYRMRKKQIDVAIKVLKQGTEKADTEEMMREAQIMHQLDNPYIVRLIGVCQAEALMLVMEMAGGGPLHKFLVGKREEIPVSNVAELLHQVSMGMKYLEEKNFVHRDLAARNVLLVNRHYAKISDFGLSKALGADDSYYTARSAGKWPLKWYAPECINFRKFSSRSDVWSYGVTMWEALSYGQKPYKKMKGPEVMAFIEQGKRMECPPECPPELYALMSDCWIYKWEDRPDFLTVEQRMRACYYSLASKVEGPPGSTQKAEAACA

Row | Compound | AC50 | outcome
1 | O=S(=O)(O)C(F)(F)C(F)(F)C(F)(F)C(F)(F)C(F)(F)C(F)(F)C(F)(F)C(F)(F)F | 12.3 µM (active) | 
2 | O=C(O)C(F)(F)C(F)(F)C(F)(F)C(F)(F)C(F)(F)C(F)(F)C(F)(F)F |  | inactive
